Env fusion inh = inhibitors of HIV-1 Env-driven cell-cell fusion, primary screen, HeLa-JRFL effector, CEM21 target cells, luciferase; 360,000 compounds, 1.1% hits; AID 651610, 2012; inhibition, % at 12.3 µM;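 active = mean replicate inhibition score of at least 50 and every replicate individually at or above 50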
Shn3 inh set2 = reduction of Shn3 3'UTR firefly luciferase signal, primary screen, Schnurri-3 inhibitor project, cell-based, Clone20 osteoblasts, set 2 | inhibition, % at 12.5 µM | AID 588674, 2011 | Clone20 osteoblast Shn3 3'UTR firefly luciferase, 24 h | 360,000 compounds, 0.52% hits;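 active = mean inhibition of at least 75% with every replicate also reaching 75%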
EBV LMP1 NFkB = EBV LMP1-driven NF-kappaB luciferase reporter inhibitors, primary screen, cell-based, luminescence, single point | 350,000 compounds, 0.69% hits | LMP1-induced NF-kappaB luciferase reporter cells | inhibition, % at 12.5 µM | AID 504558, 2011; in the data active = inhibition above about 41%
PAX8 inh HTS = inhibitors of PAX8-driven TPO luciferase reporter, primary screen, RMG-I cells, single concentration; SteadyGlo, 24 h; inhibition, % at 12.6 µM; 360,000 compounds, 1.2% hits; AID 652154, 2013;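 active = mean replicate inhibition at least 60% with every replicate also reaching 60%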;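 also: luciferase light reporting Pax8 driven TPO promoter activity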
NSD2 HMT inh = NSD2 histone methyltransferase inhibitors, primary screen, biochemical, AlphaScreen, single concentration, set 2; AID 743445, 2014; inhibition, % at 12.5 µM; 310,000 compounds, 0.54% hits; NSD2 peptide methylation, 120 min; Histone-lysine N-methyltransferase NSD2 (Homo sapiens), O96028; in the data active = inhibition above about 50%
N-glyco inh = increase of ERlucT glycosylation luciferase signal, primary screen, N-linked glycosylation inhibitor project, D54 ERlucT cells, luminescence, set 2; reporter increase, % at 12.5 µM; D54 ERlucT glycosylation luciferase reporter, 24 h; percent of 100 nM tunicamycin response; AID 588692, 2011; 360,000 compounds, 0.23% hits;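 active = mean luciferase reporter signal, scaled so untreated is 0 and the glycosylation-blocking control 100, at or above a set limit in every replicate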;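 also: luciferase carries N-glycosylation sites so blocking glycosylation raises the light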
AlphaScreen art = AlphaScreen signal interference with preloaded methylated product, dose response, artefact control for NSD2 inhibitor project, biochemical, cherry-picked samples | shares compounds with NSD2 HMT inh | AlphaScreen artifact counterscreen, preloaded methylated H4 peptide | AC35, µM (titrated, usually from 10 µM) | 1,500 compounds, 9.4% hits | AID 1053174, 2014; call rule not given here
Each line names hits and unclear results; the compound was inactive in the other large screens (follow-up assays come after a bar, where shown). The list is not random: actives were taken first. Their share in the collection is about 2.8%.

C=CCN1CCN(C(c2cccc(OC)c2OC)c2nnnn2CCC(C)C)CC1 (stereo not drawn)	NSD2 HMT inh 97.9 | AlphaScreen art inactive
CCc1nnc(N/N=C/c2ccc(-c3ccc([N+](=O)[O-])cc3)o2)n1N	none
C[C@H]1CN([C@@H](C)CO)C(=O)c2cccc(NC(=O)C3CC3)c2O[C@@H]1CN(C)Cc1ccc2c(c1)OCO2	none (no result: Shn3 inh set2, EBV LMP1 NFkB, PAX8 inh HTS, NSD2 HMT inh, N-glyco inh)
CCCC#Cc1cnc2c(c1)C(=O)N([C@@H](C)CO)C[C@@H](C)[C@@H](CN(C)C(=O)CN1CCOCC1)O2	none (no result: Shn3 inh set2, EBV LMP1 NFkB, PAX8 inh HTS, NSD2 HMT inh, N-glyco inh)
CC1(C)Cc2sc3c(=O)[nH]c(=S)[nH]c3c2CO1	NSD2 HMT inh 75 | AlphaScreen art inactive
COCC(=O)Nc1ccc2c(c1)[C@@H]1C[C@H](CC(=O)NCc3cccnc3)O[C@H](CO)[C@@H]1O2	none (no result: Shn3 inh set2, EBV LMP1 NFkB, NSD2 HMT inh, N-glyco inh)
CC(=O)c1c(C)[nH]c(C(=O)Nc2ccc(C)cc2Br)c1C	NSD2 HMT inh 72 | AlphaScreen art inactive
C[C@H](NC(=O)C[C@@H]1C[C@H]2c3cc(NC(=O)C4CCOCC4)ccc3O[C@H]2[C@@H](CO)O1)c1ccccc1	none (no result: Shn3 inh set2, EBV LMP1 NFkB, NSD2 HMT inh, N-glyco inh)
CCN(CC)CCNC(=O)Cn1nc(Cc2ccncc2)c2ccccc2c1=O	none
COc1ccc2c(c1)Cc1sc(NC(=O)c3cccnc3)nc1-2	NSD2 HMT inh 52.4 | AlphaScreen art inactive
C[C@@H]1CN([C@H](C)CO)C(=O)c2cc(C3=CCCC3)cnc2O[C@H]1CN(C)C(=O)C1CC1	none (no result: Shn3 inh set2, EBV LMP1 NFkB, PAX8 inh HTS, NSD2 HMT inh, N-glyco inh)
CCOC(=O)C1CCCN(C(=O)c2ccc(OC(C)=O)cc2)C1 (stereo not drawn)	NSD2 HMT inh 93.4 | AlphaScreen art inactive
CCCNC(=O)N1[C@H](C#N)[C@H](c2ccccc2C2=CCCC2)[C@@H]1CO	none (no result: Env fusion inh, Shn3 inh set2, EBV LMP1 NFkB, NSD2 HMT inh, N-glyco inh)
O=C(NCCN1CCCCC1)/C(=C/c1ccco1)NC(=O)c1ccccc1	NSD2 HMT inh 79 | AlphaScreen art inactive
Cc1ccc(C2(C)CC(C)(C)N(C(=O)CSc3nnc(C)s3)c3ccccc32)cc1 (stereo not drawn)	none
C[C@@H]1CN([C@H](C)CO)C(=O)c2cc(NC(=O)CCCN(C)C)ccc2O[C@@H](C)CCCCO[C@H]1CN(C)C(=O)Nc1ccccc1	none (no result: Shn3 inh set2, EBV LMP1 NFkB, NSD2 HMT inh, N-glyco inh)
COCCn1c2nc(=O)n(-c3ccccc3)c(=O)c-2nc2ccccc21	NSD2 HMT inh 50.4 | AlphaScreen art inactive
CCN(CC)C(=O)CSc1nc2ccccc2c(=O)n1CCC(=O)NCc1ccc(F)cc1	NSD2 HMT inh 121 | AlphaScreen art inactive
CN1C(=O)C(=O)/C(=C(/O)c2ccccc2)C1c1ccccc1 (stereo not drawn)	NSD2 HMT inh 59 | AlphaScreen art inactive
CCOC(=O)C1CCCN(C(=O)c2ccc(S(=O)(=O)Nc3ccccc3OC)cc2)C1 (stereo not drawn)	NSD2 HMT inh 53.7 | AlphaScreen art inactive
COc1cc(/C=C/c2cccc[n+]2C)ccc1OCC(=O)Nc1ccccc1C	NSD2 HMT inh 130.8 | AlphaScreen art inactive
COc1ccc(C(=O)/C=C(\C)Nc2ccc(NC(C)=O)cc2)cc1	none (no result: Env fusion inh, PAX8 inh HTS)
CCOc1ccc(-c2ncncc2-c2ccc(OC)cc2)c(O)c1	none (no result: Env fusion inh, PAX8 inh HTS)
O=C(NCc1ccc2c(c1)OCO2)c1ccccc1Cl	none
C[C@@H]1CN([C@@H](C)CO)C(=O)c2cc(-c3cccc(F)c3)cnc2O[C@H]1CN(C)C(=O)c1cnccn1	none (no result: Shn3 inh set2, EBV LMP1 NFkB, NSD2 HMT inh, N-glyco inh)
CCN(CC)CCNC(=O)Cc1nn(Cc2ccccc2)c(=O)c2ccccc12	NSD2 HMT inh 51.4 | AlphaScreen art inactive
CC(NC(=O)c1cccc(Br)c1)c1ccccc1 (stereo not drawn)	NSD2 HMT inh 96 | AlphaScreen art inactive
COC(=O)C1=C(C)N(Cc2ccc(C(F)(F)F)cc2)C(=NCc2ccc(C(F)(F)F)cc2)NC1c1ccccc1 (stereo not drawn)	none (no result: Shn3 inh set2, EBV LMP1 NFkB, NSD2 HMT inh, N-glyco inh)
COc1cc(NC(=O)c2[nH]c(C)c(C(C)=O)c2C)cc(OC)c1OC	NSD2 HMT inh 121 | AlphaScreen art inactive
CO[C@H]1CN(C)C(=O)c2ccc(NC(=O)C3CC3)cc2OC[C@H](C)N(C(=O)C2CCOCC2)C[C@H]1C	none (no result: Env fusion inh, Shn3 inh set2, EBV LMP1 NFkB, NSD2 HMT inh, N-glyco inh)
CC(C(=O)N1CCCCCC1)N(c1ccc(Cl)cc1)S(C)(=O)=O (stereo not drawn)	none
O=C(Nc1nnc(CC2=CCCCC2)s1)c1cccs1	none
O=C(N/N=C1\C/C(=N\NC(=O)c2ccncc2)c2ccccc21)c1ccncc1	NSD2 HMT inh 108 | AlphaScreen art inactive
Cc1[nH]c(=O)[nH]c1C(=O)CCCCC(=O)O	NSD2 HMT inh 129.8 (no result: Env fusion inh) | AlphaScreen art inactive
Cc1cc(/C=C(/C#N)c2nc3ccccc3[nH]2)c(C)n1-c1cc(C(=O)O)cc(C(=O)O)c1	NSD2 HMT inh 76.2 | AlphaScreen art inactive
c1ccc(CN2CCC(Nc3ncnc4sccc34)CC2)cc1	none
O=C1c2ccccc2C(=O)N1CSc1nnc(Nc2ccccc2)s1	none
COC(=O)C1=C(C)N(Cc2ccc(C(F)(F)F)cc2)C(=NCc2ccc(OC)cc2)NC1c1cccc(Cl)c1 (stereo not drawn)	none (no result: Shn3 inh set2, EBV LMP1 NFkB, NSD2 HMT inh, N-glyco inh)
NS(=O)(=O)c1ccc(N/N=C/c2ccc(O)c(O)c2O)c([N+](=O)[O-])c1	NSD2 HMT inh 73 | AlphaScreen art inactive
Cc1nnc(N/N=C/c2c(Cl)cccc2Cl)n1N	none

Source: PubChem BioAssay (Broad Institute)
